# Test results from PubChem BioAssay (Tox21).
# Values joined by “and” are separate entries in the source; they are usually repeats but may differ in a detail not shown here. Equal entries are not always repeated. Results filed as inconclusive are left out. Entries that show only a call come without a potency. More than one record can exist for a structure, and the calls need not agree. Active and inactive are the calls of the source. The call rests on the fitted dose curve; in most records, active means well fitted curve in the direction sought with a large enough effect in the repeat runs; inconclusive means weak or mixed curves; inactive means no such curve, though single readings can be large; an effect the other way counts as inactive or inconclusive.
# Tests used:
# [1] = target: Cytochrome P450 2C19 (Homo sapiens) (UniProt P33261); test: Cytochrome P450 Family 2 Subfamily C Member 19 (CYP2C19) small molecule antagonists: luciferase reporter qHTS assay (AID 1671197); further: nearly all actives have a fitted effect of over 65% in size; further: potency means the concentration at half of the fitted maximal effect
# Summary of the method: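 P450-Glo CYP2C19 screening system; proluciferin substrate; DMSO compound stocks; 10 min RT preincubation; NADPH regeneration, 1 h at 37C; luciferin detection reagent, 20 min RT; luminescence as RLU.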
# [2] = target: Cytochrome P450 2C9 (Homo sapiens) (UniProt P11712); test: Cytochrome P450 Family 2 Subfamily C Member 9 (CYP2C9) small molecule antagonists: luciferase reporter qHTS assay (AID 1671198); further: nearly all actives have a fitted effect of over 50% in size; further: potency means the concentration at half of the fitted maximal effect
# Summary of the method: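 P450-Glo proluciferin substrate with CYP2C9 enzyme; 10 min RT preincubation, then NADPH regeneration 1 h at 37C; luciferin detection reagent 20 min RT, luminescence in relative luminescence units.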
# [3] = target: Cytochrome P450 1A2 (Homo sapiens) (UniProt P05177); test: Cytochrome P450 Family 1 Subfamily A Member 2 (CYP1A2) small molecule antagonists: luciferase reporter qHTS assay (AID 1671199); further: nearly all actives have a fitted effect of over 50% in size; further: potency means the concentration at half of the fitted maximal effect
# Summary of the method: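 Inhibition of CYP1A2 conversion of proluciferin to luciferin, detected by luminescence. Reaction run 1 h at room temperature with NADPH regeneration after brief compound preincubation.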
# [4] = target: Voltage-gated inwardly rectifying potassium channel KCNH2 (Homo sapiens) (UniProt Q12809); test: Human Ether-a-go-go-Related Gene (hERG) channel small molecule antagonists: fluorescence cell-based qHTS assay (AID 1671200); further: series mostly up to about 77 µM; nearly all actives have a fitted effect of over 50% in size
# Summary of the method: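 Thallium flux as potassium surrogate: FluxOR II dye loaded 1 h at room temperature into hERG-expressing U2OS cells, then stimulus buffer added after 10 min. Kinetic 480 nm excitation/540 nm emission read, 2 min.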
# [5] = target: Cytochrome P450 3A4 (Homo sapiens) (UniProt P08684); test: Cytochrome P450 Family 3 Subfamily A Member 4 (CYP3A4) small molecule antagonists: luciferase reporter qHTS assay (AID 1671201); further: nearly all actives have a fitted effect of over 50% in size; further: potency means the concentration at half of the fitted maximal effect
# Summary of the method: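 Recombinant human CYP3A4 converts a proluciferin substrate to luciferin over 1 h at room temperature after NADPH regeneration solution is added (compound preincubated 10 min); detection reagent stops reaction, luminescence read 20 min later as relative units.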
# Cytochrome P450 2C19 (Homo sapiens), sequence (P33261 whole entry, looked up): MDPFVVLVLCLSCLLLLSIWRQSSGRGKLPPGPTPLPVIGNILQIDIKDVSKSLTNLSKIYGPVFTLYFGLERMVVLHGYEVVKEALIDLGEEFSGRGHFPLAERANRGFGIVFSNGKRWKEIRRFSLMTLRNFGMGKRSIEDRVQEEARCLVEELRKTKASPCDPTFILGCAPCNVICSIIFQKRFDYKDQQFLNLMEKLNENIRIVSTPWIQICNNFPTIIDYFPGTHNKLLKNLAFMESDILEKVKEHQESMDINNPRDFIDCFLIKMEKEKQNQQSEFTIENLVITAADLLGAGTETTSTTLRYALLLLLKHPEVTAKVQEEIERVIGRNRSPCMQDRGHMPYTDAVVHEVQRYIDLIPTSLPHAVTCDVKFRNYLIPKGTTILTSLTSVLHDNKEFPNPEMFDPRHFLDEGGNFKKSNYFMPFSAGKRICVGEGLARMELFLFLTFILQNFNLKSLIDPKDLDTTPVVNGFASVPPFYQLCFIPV
# Cytochrome P450 2C9 (Homo sapiens), sequence (P11712 whole entry, looked up): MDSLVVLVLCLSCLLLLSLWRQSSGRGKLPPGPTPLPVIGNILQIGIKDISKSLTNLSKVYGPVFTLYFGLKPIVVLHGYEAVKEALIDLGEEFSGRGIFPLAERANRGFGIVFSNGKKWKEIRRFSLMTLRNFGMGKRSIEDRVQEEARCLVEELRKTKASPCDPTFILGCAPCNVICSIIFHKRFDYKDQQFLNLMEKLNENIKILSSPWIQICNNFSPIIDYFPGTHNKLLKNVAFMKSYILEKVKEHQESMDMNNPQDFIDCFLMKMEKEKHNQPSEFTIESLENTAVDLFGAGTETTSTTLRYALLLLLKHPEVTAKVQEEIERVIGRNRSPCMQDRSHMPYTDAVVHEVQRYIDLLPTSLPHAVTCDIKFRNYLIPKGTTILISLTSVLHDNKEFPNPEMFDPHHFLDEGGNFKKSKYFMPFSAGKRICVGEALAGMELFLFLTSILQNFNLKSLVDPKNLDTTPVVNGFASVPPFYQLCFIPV
# Voltage-gated inwardly rectifying potassium channel KCNH2 (Homo sapiens), sequence (Q12809 whole entry, looked up): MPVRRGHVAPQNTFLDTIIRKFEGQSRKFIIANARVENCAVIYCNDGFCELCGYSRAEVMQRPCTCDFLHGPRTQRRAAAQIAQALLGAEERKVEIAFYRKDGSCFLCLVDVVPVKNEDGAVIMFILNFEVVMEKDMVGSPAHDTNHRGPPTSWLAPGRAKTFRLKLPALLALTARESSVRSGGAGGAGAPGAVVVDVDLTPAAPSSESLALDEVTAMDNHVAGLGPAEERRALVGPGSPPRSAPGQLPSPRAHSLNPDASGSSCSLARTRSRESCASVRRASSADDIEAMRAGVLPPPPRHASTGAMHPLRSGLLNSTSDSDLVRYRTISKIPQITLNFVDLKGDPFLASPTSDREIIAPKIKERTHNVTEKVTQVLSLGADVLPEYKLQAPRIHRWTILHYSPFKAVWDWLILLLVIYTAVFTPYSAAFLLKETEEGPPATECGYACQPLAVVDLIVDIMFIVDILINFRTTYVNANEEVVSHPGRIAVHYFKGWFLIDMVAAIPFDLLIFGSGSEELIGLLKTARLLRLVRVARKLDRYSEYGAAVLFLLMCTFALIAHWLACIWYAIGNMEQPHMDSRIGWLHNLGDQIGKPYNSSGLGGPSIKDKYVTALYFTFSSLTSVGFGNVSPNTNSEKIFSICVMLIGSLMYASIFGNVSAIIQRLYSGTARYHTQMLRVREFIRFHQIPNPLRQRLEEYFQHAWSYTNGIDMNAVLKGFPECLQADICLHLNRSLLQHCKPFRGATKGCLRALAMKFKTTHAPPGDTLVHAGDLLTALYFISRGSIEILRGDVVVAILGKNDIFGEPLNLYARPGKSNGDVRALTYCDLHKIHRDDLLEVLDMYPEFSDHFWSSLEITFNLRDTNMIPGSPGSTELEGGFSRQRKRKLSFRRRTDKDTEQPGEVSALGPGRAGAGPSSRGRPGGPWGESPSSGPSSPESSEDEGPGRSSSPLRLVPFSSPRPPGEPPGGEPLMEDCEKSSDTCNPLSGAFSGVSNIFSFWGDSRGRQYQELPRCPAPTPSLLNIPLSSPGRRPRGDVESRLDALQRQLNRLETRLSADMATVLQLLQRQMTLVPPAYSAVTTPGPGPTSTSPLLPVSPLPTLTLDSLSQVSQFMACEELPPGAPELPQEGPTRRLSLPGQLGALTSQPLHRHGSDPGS
# Cytochrome P450 3A4 (Homo sapiens), sequence (P08684 whole entry, looked up): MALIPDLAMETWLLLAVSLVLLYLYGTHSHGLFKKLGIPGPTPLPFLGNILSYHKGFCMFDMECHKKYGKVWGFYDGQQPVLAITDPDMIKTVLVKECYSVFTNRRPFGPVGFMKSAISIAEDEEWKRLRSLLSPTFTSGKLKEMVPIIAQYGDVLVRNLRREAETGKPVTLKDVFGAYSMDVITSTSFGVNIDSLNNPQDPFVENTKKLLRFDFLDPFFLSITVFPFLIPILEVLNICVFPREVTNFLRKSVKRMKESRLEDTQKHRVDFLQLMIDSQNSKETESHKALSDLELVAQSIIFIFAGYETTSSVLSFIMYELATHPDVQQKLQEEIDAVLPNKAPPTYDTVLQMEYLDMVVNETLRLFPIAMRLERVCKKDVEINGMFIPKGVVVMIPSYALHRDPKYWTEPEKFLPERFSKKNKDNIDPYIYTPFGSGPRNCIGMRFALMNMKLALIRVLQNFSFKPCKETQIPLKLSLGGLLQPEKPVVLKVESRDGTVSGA
# Cytochrome P450 1A2 (Homo sapiens), sequence (P05177 whole entry, looked up): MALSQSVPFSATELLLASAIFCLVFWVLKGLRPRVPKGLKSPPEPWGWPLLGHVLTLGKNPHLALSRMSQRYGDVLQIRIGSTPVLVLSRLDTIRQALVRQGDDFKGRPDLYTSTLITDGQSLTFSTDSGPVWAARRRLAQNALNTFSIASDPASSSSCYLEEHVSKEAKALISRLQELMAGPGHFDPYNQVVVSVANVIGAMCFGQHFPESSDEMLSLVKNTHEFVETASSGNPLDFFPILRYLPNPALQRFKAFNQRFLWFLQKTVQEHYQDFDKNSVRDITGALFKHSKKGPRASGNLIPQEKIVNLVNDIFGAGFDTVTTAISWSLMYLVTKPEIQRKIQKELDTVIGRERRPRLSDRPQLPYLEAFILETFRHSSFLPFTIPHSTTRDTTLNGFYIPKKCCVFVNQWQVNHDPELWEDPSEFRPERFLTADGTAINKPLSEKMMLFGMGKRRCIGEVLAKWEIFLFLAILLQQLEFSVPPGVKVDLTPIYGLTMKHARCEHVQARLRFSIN
SMILES,Potency [1],Potency [2],Potency [3],Potency [4],Potency [5]
O=C1OC2(c3ccccc31)c1cc(I)c(O)c(I)c1Oc1c2cc(I)c(O)c1I,56.5 µM (active) and 18 µM (active) and 5.43 µM (active),,,,
C1CN(SSN2CCOCC2)CCO1,35.2 µM (active) and 35.6 µM (active),39.5 µM (active) and 28.3 µM (active),62.6 µM (active) and 39.9 µM (active),inactive,inactive
C=CCCCCCCCCCC,inactive,inactive,inactive,inactive,inactive
C=C[Si](OCCOC)(OCCOC)OCCOC,inactive,inactive,inactive,inactive,20.1 µM (active) and 31.7 µM (active)
ClC/C=C/CCl,inactive,inactive,inactive,inactive,inactive
CC1(C)NC(=O)N(c2ccc([N+](=O)[O-])c(C(F)(F)F)c2)C1=O,2.52 µM (active) and 1.38 µM (active),10 µM (active) and 7.76 µM (active),11.2 µM (active) and 12.3 µM (active),inactive,
COc1cc([C@H]2Oc3cc([C@H]4Oc5cc(O)cc(O)c5C(=O)[C@@H]4O)ccc3O[C@@H]2CO)ccc1O,inactive,10 µM (active) and 8.71 µM (active),35.5 µM (active) and inactive,,
CC(C)[C@@H]1CC[C@@H](C)CC1=O,31.7 µM (active) and inactive,inactive,30.9 µM (active),inactive,inactive
Cc1ccc(S(=O)(=O)NCl)cc1,inactive,inactive and 75.1 µM (active),inactive and 75.1 µM (active),inactive,inactive
